Values without a mark were called inactive. Inconclusive results are not listed. A call without a number means that no potency is given here. Calls of active or inactive are those of the source. Unless noted, calls come from the whole dose curve; as a rule, active = well fitted curve in the direction sought with a large enough effect; inconclusive = small, poorly fitted or top-dose-only effect, or another doubt; inactive = no such curve, though single readings can be large; an effect the other way counts as inactive or inconclusive.
Legend:
[1] = Cell Viability - BJ (AID 421; calls by dose curve;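 note: potency is the fitted concentration of half-maximal effect; cells exposed to compound for 40 hours at 37 °C before readout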); settings: BJ fibroblast viability, qHTS
In short: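 Normal human BJ foreskin fibroblasts, 1500/well in complete medium, treated 40 hr at 37 °C. Cellular ATP by CellTiter-Glo luminescence; normalized to DMSO and 100 uM tamoxifen, AC50 from Hill fit.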

[2] = Cell Viability - Jurkat (AID 426;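 active = dose-dependent loss of cell ATP signal giving a full or clear fitted curve, ranked by lower potency value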; note: potency is the fitted concentration of half-maximal effect); settings: qHTS
In short: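 Cells of the human T-cell leukemia line Jurkat (E6-1) are seeded at 5000 per well, treated with compound across a concentration range for 40 hours at 37 °C, then lysed with CellTiter-Glo; luminescence reports ATP.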

[3] = Cell Viability - Hek293 (AID 427;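 active = compounds whose dose-response curve shows a full or clear partial loss of cell viability, called from curve shape rather than a numeric limit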;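 note: potency is the fitted concentration of half-maximal effect; cells exposed to compound for 40 hours at 37 °C before reading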); settings: qHTS
In short: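 HEK293 cells in complete medium were exposed to compound for 40 hr at 37 °C, then cellular ATP was read by CellTiter-Glo luminescence. Data were normalized to DMSO (basal) and 100 uM tamoxifen (100% inhibition), and AC50 came from Hill fits.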

[4] = Cell Viability - HepG2 (AID 433; calls by dose curve;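 note: potency is the fitted concentration of half-maximal effect; potency for ATP loss meaning cytotoxicity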); settings: qHTS
In short: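 Cytotoxicity read as ATP loss (CellTiter-Glo luminescence) after 40 hr compound exposure of HepG2, 1500 cells/well, 37 °C. AC50 by Hill equation; 0% set by DMSO, 100% inhibition by 100 uM tamoxifen.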

[5] = Cell Viability - SK-N-SH (AID 435; calls by dose curve; note: potency is the fitted concentration of half-maximal effect); settings: SK-N-SH neuroblastoma cell viability qHTS
In short: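 qHTS cytotoxicity: CellTiter-Glo ATP luminescence after 40 h compound exposure of human neuroblastoma SK-N-SH cells at 37 °C. AC50 derived by Hill-equation fitting, with DMSO as basal and 100 uM tamoxifen as full inhibition.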

[6] = molecular target: Mitogen-activated protein kinase 10 (Mus musculus) (UniProt Q61831); assay: JNK3 AlphaScreen Assay (AID 530; active = well fitted curve in either direction with a large enough effect, not every such curve was filed as active;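 note: kinase came from lysate of stimulated human HepG2 cells; signal reports phosphorylation of biotinylated GST-cJun 1-79 at Ser73 with 10 µM ATP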); settings: JNK3 lysate, c-Jun phosphorylation; series mostly up to 57.1 µM
In short: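 qHTS titrations with 15 min compound pre-incubation before adding ATP (10 uM final). Read-out: AlphaScreen of Ser73-phosphorylated biotin-GST-cJun using HepG2 lysate JNK3 activated by IL-1β and TNFα.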

[7] = Cell Viability - N2a (AID 540); settings: N2a mouse neuroblastoma cell viability; activity change, negative = cytotoxicity: at 92.2 µM (top of the series); note: nearly all actives have a fitted effect of over 45% in size
In short: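 Cytotoxicity was scored as loss of cellular ATP in N2a cells, a mouse neuroblastoma line. Compounds are applied in a qHTS concentration series for 40 hr at 37 °C.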

[8] = Cell Viability - NIH 3T3 (AID 541); settings: NIH 3T3 cell viability, qHTS; activity change, negative = cytotoxicity: at 92.2 µM (top of the series); note: nearly all actives have a fitted effect of over 25% in size
In short: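 Cells seeded at 1000/well, rested 5 hr at 37 °C, then dosed and incubated 40 hr at 37 °C. CellTiter-Glo added, 20 min room temperature, luminescence read. AC50 by Hill fit.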

[9] = Cell Viability - HUV-EC-C (AID 542); settings: HUV-EC-C endothelial cell viability, qHTS; series mostly up to 92.2 µM; note: nearly all actives have a fitted effect of over 35% in size
In short: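 Cells were seeded at 1000 per well and incubated 5 hr at 37 °C before compound addition. After 40 hr at 37 °C, CellTiter-Glo reagent was added for 20 min and luminescence read. AC50 values came from Hill-equation modelling.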

[10] = Cell Viability - H-4-II-E (AID 543); settings: H-4-II-E rat hepatoma viability; series mostly up to 92.2 µM; note: nearly all actives have a fitted effect of over 35% in size
In short: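 Cells seeded at 1500 per well and rested 5 hr; compounds added; 40 hr incubation at 37 °C; CellTiter-Glo added, 20 min at room temperature; luminescence read. Hill-equation fits gave AC50.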

[11] = Cell Viability - SH-SY5Y (AID 544); settings: SH-SY5Y neuroblastoma cell viability; viability change, negative = cytotoxic: at 92.2 µM (top of the series); note: nearly all actives have a fitted effect of over 55% in size
In short: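 Cells were plated at 1500 per well and allowed 5 hr at 37 °C. Compounds were added across a concentration range and incubated 40 hr at 37 °C. CellTiter-Glo was added for 20 min at room temperature before luminescence reading.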

[12] = Cell Viability - Renal Proximal Tubule (AID 545); settings: renal proximal tubule cells viability, primary cells of rat origin; series mostly up to 91.7 µM; note: nearly all actives have a fitted effect of over 40% in size
In short: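 Viability taken as intracellular ATP (CellTiter-Glo luminescence) after 40 hr, 37 °C compound treatment of primary proximal tubule cells from rat kidney, 1000 cells/well; Hill-equation fits of qHTS concentration-response data gave AC50.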

[13] = Cell Viability - Mesenchymal (AID 546); settings: mesenchymal cells viability, qHTS; series mostly up to 91.7 µM;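 note: cells exposed to compound for 40 hours before reading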
In short: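 CellTiter-Glo luminescence (intracellular ATP, 20 min room temperature) after 40 hr compound exposure at 37 °C of 1000 glomerulus-derived human kidney mesenchymal cells/well; AC50 values obtained by fitting qHTS concentration-response data to the Hill equation.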

[14] = Cellular Toxicity (caspase-3) HepG2 (AID 654); settings: HepG2 caspase-3 activation, luminescence; series mostly up to 92.2 µM;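 note: cells exposed to compound for 16 hours before reading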
In short: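 Caspase 3/7 activation in HepG2 is measured as rising luminescence after a 16 hr treatment at 37 °C. Values are scaled between DMSO basal and 100 uM tamoxifen, and AC50 is fitted with the Hill equation.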

[15] = Cellular Toxicity (caspase-3) Jurkat (AID 655); settings: Jurkat caspase-3 activation, luminescence; caspase-3 activation: at 92.2 µM (top of the series), DMSO = 0%, tamoxifen = 100%;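 note: cells exposed to compound for 16 h at 37 °C before reading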
In short: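 Luminescent Caspase-Glo 3/7 read-out (20 min, room temperature) after 16 h compound treatment at 37 C of 5000 Jurkat cells per well. AC50 derived by Hill-equation fitting, scaled between DMSO basal and 100 uM tamoxifen stimulation.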

[16] = Cellular Toxicity (caspase-3) HUV-EC-C (AID 656); settings: HUV-EC-C cells, caspase-3 activation (apoptosis), vehicle = 0, 100 µM tamoxifen = 100%; series mostly up to 92.2 µM
In short: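 Luminescent Caspase-Glo 3/7 readout after 16 h, 37 °C compound exposure of HUV-EC-C endothelial cells, 1000 per well, complete medium. AC50 derived by Hill fitting, with DMSO as baseline and 100 uM tamoxifen as full activation.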

[17] = Cellular Toxicity (caspase-3) SHSY5Y (AID 657); settings: SH-SY5Y caspase-3 activation, DMSO zero, 10 µM staurosporine = 100%; series mostly up to 91.7 µM
In short: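 Luminescent Caspase-Glo 3/7 read-out, 1 hr room temperature, follows 16 hours of compound treatment of SH-SY5Y cells at 37 °C. Normalization: DMSO basal, 10 uM staurosporine as 100%; AC50 values from Hill-equation concentration-response fits.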

[18] = Cellular Toxicity (caspase-3) BJ (AID 658); settings: BJ fibroblasts, luminescence, normalized: DMSO 0%, staurosporine 100%; series mostly up to 91.7 µM
In short: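 Caspase-Glo 3/7 luminescence, read 1 hr after reagent at room temperature, in normal BJ fibroblasts exposed 16 hours at 37 °C. AC50 values from Hill-equation concentration-response, scaled between DMSO basal and 10 uM staurosporine as 100%.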

[19] = Cellular Toxicity (caspase-3) MRC-5 (AID 659); settings: MRC-5 cells, luminescence, normalized: DMSO 0%, 10 µM staurosporine 100%; series mostly up to 91.7 µM
In short: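 Luminescent Caspase-Glo 3/7 read-out (1 h, room temperature) after a 16 h, 37 °C compound exposure of MRC-5 lung fibroblasts at 1500 cells/well. Concentration-response AC50 from Hill equation; 0% DMSO, 100% 10 uM staurosporine.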

Structure (SMILES) | Potency [1] | Potency [2] | Potency [3] | Potency [4] | Potency [5] | outcome [6] | activity change, negative = cytotoxicity [7] | Potency [8] | Potency [9] | Potency [10] | Potency [11] | Potency [12] | Potency [13] | Potency [14] | caspase-3 activation [15] | outcome [16] | outcome [17] | outcome [18] | outcome [19]
O=C(O)c1ccc(C(=O)O)cc1 | > 92 µM | > 92 µM | > 92 µM | > 92 µM | > 92 µM | inactive | 0.102% | inactive | inactive | inactive | inactive | inactive | inactive | inactive | 1.28% | inactive | inactive | inactive | inactive
Cc1nc2ccc(Cl)cc2[nH]1 | > 92 µM | > 92 µM | > 92 µM | > 92 µM | > 92 µM | inactive | -5.91% |  |  | inactive | inactive | inactive | inactive | inactive |  | inactive | inactive | inactive | inactive
Cc1cc(C)cc(O)c1 | > 92 µM | > 92 µM | > 92 µM | > 92 µM | > 92 µM | inactive | -1.73% | inactive | inactive | inactive | inactive | inactive | inactive | inactive | 0.986% | inactive | inactive | inactive | inactive
CCCCC(CC)CO (stereo not given) | > 92 µM | > 92 µM | > 92 µM | > 92 µM | > 92 µM | inactive | -1.19% | inactive |  |  | inactive | inactive | inactive | inactive | 0.69% | inactive | inactive | inactive | inactive
Cc1ccc2c(c1[N+](=O)[O-])C(=O)c1ccccc1C2=O | > 92 µM | > 92 µM | 0.351 µM (active) | > 92 µM | > 92 µM |  | 3.24% | inactive | inactive | inactive | inactive | inactive | inactive | inactive | -1.22% | inactive | inactive | inactive | inactive
Cc1ccccc1C(N)=O | > 92 µM | > 92 µM | > 92 µM | > 92 µM | > 92 µM | inactive | -9.85% |  |  | inactive | inactive | inactive | inactive | inactive | 1.13% | inactive | inactive |  | 
COC(=O)CS | > 92 µM | > 92 µM | > 92 µM | > 92 µM | > 92 µM | inactive | -8.95% | inactive | inactive | inactive |  | inactive | inactive | inactive | -2.15% | inactive | inactive | inactive | inactive
O=C(O)CNC(=O)c1ccc(CO)o1 | > 92 µM | > 92 µM | > 92 µM | > 92 µM | > 92 µM | inactive |  | inactive |  | inactive |  | inactive | inactive | inactive | -2.47% | inactive | inactive | inactive | inactive
CCCOCC(C)OCC(C)O (stereo not given) | > 92 µM | > 92 µM | > 92 µM | > 92 µM | > 92 µM | inactive | -9.53% |  | inactive | inactive | inactive | inactive | inactive | inactive | -2.41% | inactive | inactive | inactive | inactive
CCC(C)(C)OC | > 92 µM | > 92 µM | > 92 µM | > 92 µM | > 92 µM | inactive | -20.8% | inactive | inactive | inactive | inactive | inactive | inactive | inactive | 1.32% | inactive | inactive | inactive | 
CC(C)(C)c1ccc(OCC2CO2)cc1 (stereo not given) | > 92 µM | > 92 µM | > 92 µM | > 92 µM | > 92 µM | inactive | -14.9% |  | inactive | inactive | inactive | inactive | inactive | inactive | 15.6% | inactive | inactive | inactive | inactive
Cc1ccc2ncccc2c1 | > 92 µM | > 92 µM | > 92 µM | > 92 µM | > 92 µM | inactive | 3.92% | inactive | inactive | inactive | inactive | inactive | inactive | inactive | 0.555% | inactive | inactive | inactive | 
